Inhibition data for 21 compounds are collected here from PubChem BioAssay AID602142 (NMMLSC, 2011).

Molecules are shown by their SMILES. Several values for one entry are separate records, joined by “and”; a condition that tells them apart may be missing. Identical values can stand only once. Some of the results follow. A number with no mark means an inactive call. The rule behind the calls is not given here.

The target in this assay is Lethal factor (Bacillus anthracis) (UniProt P15917). In words: Bacillus anthracis LF protease inhibitors, confirmation, biochemical, multiplex microsphere, cherry pick 1 (AID 602142). The conditions noted are these: multiplex microsphere protease cleavage assay, at 10 µM, active compounds read high.
Lethal factor (Bacillus anthracis), sequence (P15917 whole entry, looked up): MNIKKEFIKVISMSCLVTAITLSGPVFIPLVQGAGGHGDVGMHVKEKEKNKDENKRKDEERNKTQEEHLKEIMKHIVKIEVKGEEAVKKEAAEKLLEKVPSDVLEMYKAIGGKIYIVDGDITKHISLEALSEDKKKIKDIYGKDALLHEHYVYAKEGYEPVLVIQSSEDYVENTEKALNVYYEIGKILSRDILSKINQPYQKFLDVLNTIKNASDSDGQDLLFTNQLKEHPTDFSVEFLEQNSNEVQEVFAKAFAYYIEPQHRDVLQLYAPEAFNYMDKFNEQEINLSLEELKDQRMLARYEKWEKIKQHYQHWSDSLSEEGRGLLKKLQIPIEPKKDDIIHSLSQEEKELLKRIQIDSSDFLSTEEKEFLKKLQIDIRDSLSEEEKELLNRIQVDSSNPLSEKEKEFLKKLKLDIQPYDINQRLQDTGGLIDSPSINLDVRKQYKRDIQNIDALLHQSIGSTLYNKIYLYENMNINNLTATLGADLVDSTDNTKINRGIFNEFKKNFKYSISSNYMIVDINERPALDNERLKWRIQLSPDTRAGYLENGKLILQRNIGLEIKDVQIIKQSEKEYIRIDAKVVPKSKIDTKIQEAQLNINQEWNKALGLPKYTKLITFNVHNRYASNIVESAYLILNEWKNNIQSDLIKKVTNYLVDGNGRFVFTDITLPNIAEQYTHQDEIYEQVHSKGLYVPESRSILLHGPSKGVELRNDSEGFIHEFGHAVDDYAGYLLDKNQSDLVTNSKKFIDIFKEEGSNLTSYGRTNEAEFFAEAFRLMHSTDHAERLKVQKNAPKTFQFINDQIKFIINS
As to `COc1ccccc1C1CCN(C(=S)Nc2ccc(Br)cc2)CC1`, the inhibition was 1.5%.

For the compound `O=C(O)c1cc(S(=O)(=O)NC2CCCc3ccccc32)ccc1O` (stereo unspecified), the inhibition is 1.4%.

In the case of `Cc1ccccc1NC(=O)c1cc(S(=O)(=O)Nc2cccc(C(=O)O)c2)ccc1Cl`, the inhibition is -0.5%.

Consider `COc1cc(C(=O)NCc2ccc3c(c2)cc(C)n3C)cc(OC)c1OC`, for which the inhibition is -4%.

With `CN1CCN(c2ccc(NC(=O)c3ccccc3)cc2)CC1`, the inhibition was 4.8%.

Turning to `CN(C(=O)c1ccccn1)c1nnc(-c2ccccn2)s1`, the inhibition is -4.3%.

With `COc1ccc(C2CC(c3cccs3)=NN2c2nc(C)c(C(C)=O)s2)cc1OC` (stereo unspecified), the inhibition was 10.5% and 15.1%.

With `CCCSc1nc2sc3c(c2c(=O)n1-c1ccc(OC)cc1)CCN(C)C3`, the inhibition is 4.5%.

Consider `Nc1ccccc1Sc1cc(Cl)nnc1Cl`, for which the inhibition is -3.5%.

Take `CCCN1C2CCCC1CC(NC(=O)c1cccc(OC)c1)C2` (stereo unspecified): the inhibition is 3.1%.

For `Cc1onc(-c2ccccc2Cl)c1C(=O)NCCn1ccc2ccccc21`, the inhibition is 4.3%.

As for `COc1ccccc1CNC(=O)C1Cc2ccccc2C(=O)O1` (stereo unspecified), the inhibition was 1.5%.

With `Cc1c(NC(=O)c2cccnc2)c(=O)n(-c2ccccc2)n1C`, the inhibition was 4.2%.

`CCOCCn1c(-c2ccccc2)nc2ccccc21`: the inhibition was -0.9%.

For the compound `COc1ccc(N(CC(=O)NCCSCc2cccc(Cl)c2)S(C)(=O)=O)cc1`, the inhibition was -1.8%.

For the compound `O=C(Nc1nnc(CCc2ccccc2)s1)C1CCCO1` (stereo unspecified), the inhibition was 2.9%.

Turning to `Cc1cccc2cc3c(N)c(C(=O)N4CCCc5ccccc54)sc3nc12`, the inhibition was 13.6%.

As to `O=C(CN1CCCCCC1)Nc1c(Cl)cc(Cl)cc1Cl`, the inhibition is 2.3%.

In the case of `COc1cc2cc(CN(CCN3CCCC3)C(=O)Nc3ccccc3Cl)c(=O)[nH]c2cc1OC`, the inhibition is -0.1%.

As to `COc1ccc(Br)cc1CNCCc1cccc(Cl)c1`, the inhibition was 3.2%.

For the compound `Cc1ccc(-c2nc(-c3cccnc3)sc2CC(=O)Nc2ccc(C)c(Cl)c2)cc1`, the inhibition was 1.7%.
